Shiga toxin inh – A qHTS for Small Molecule Inhibitors of Shiga Toxin; Vero cells, Shiga toxin protein synthesis inhibition reporter; inhibition, % at 38.7 µM; 9.2% of 290,000 active; AID 2315, 2010; in the data active = inhibition mostly above about 28%, no sharp cut-off; inactive = mostly below about 43%; note: 0% is about no effect
Sm TGR block – qHTS Assay for the Inhibitors of Schistosoma Mansoni Peroxiredoxins; Schistosoma mansoni thioredoxin glutathione reductase (TGR), Q962Y6; purified TGR, DTNB reduction, TNB absorbance 405 nm; Potency, µM (doses to about 114 µM), for the others: at the highest dose activity change, negative = inhibition, actives largely listed as inhibitors; 3% of 360,000 active; AID 485364, 2010; active = well fitted inhibition curve with a large enough effect; inconclusive = small, poorly fitted or top-dose-only effect; inactive = no such curve, though single readings can be large or run the other way; note: potency is the fitted concentration of half-maximal effect; % is set by controls: 0 for no effect and ±100 for the full control effect; nearly all actives have a fitted effect of over 60% in size
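Kinetic colorimetric format: TGR-catalysed, NADPH-driven DTNB reduction monitored via TNB absorbance. Enzyme dispensed at 20 nM; compound exposure 15 min at room temperature before reaction start.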
FMDV antiviral – High Throughput Screening for Foot and Mouth Disease Virus Antivirals | Potency, µM (series often up to 57.9 µM), for inactives: at the highest dose activity change, negative = inhibition, actives largely listed as inhibitors | 1.2% of 410,000 active | FMDV antiviral cell-based qHTS; calls by dose curve; tested in HEK293T cells; note: read-out not given here; potency is the fitted concentration of half-maximal effect; % is set by controls: 0 for no effect and ±100 for the full control effect; nearly all actives have a fitted effect of over 45% in size
CHX counter – Cycloheximide Counterscreen for Small Molecule Inhibitors of Shiga Toxin | cell reporter, cycloheximide protein synthesis inhibition counterscreen | max response, % | 12% of 300,000 active | AID 2314, 2010; in the data active = max response mostly above about 13%, no sharp cut-off; inactive = mostly below about 14%; note: read at 38.3 µM for the half of the compounds with a filed dose; 0% is about no effect
* marks the source's active call; other numbers are inactive results; i = inactive; u = inconclusive; x = not tested or not shown; ! = a repeat was not active. A selection: hits, their analogues and other compounds. The true share with any hit is near 12%.

SMILES	Shiga toxin inh	Sm TGR block	FMDV antiviral	CHX counter
N#Cc1c(NC(=O)c2nc3ncccn3n2)sc2c1CCCCC2	58*	-3%	0%	30*
COc1ccccc1N1CCN(CCn2c(=O)c3c(c4ccccc4n3C)n(C)c2=O)CC1	x	x	-11%	x
COc1cccc(NC(=O)Cn2c(=O)n(CC(=O)NCCc3ccccc3)c(=O)c3sccc32)c1	x	-3%	-21%	x
COc1ccc(-n2c(=O)c3c4c(sc3n(CC(=O)N3CCCCC3C)c2=O)CCC4)c(OC)c1 (centres undefined)	x	5%	-12%	x
Cc1ccsc1CNc1ncnc2ccc(-c3c(C)noc3C)cc12	57*	x	u	28
O=C(/C=C/c1ccccc1)Nc1cc(-c2nc3ccccc3o2)ccc1Cl	x	0%	55%	x
Cc1ccc2c(c1)CCCN2C(=O)Nc1ccc2c(c1)OCO2	30*	-33%	14%	46*
Cc1ccc(-c2nnc(N(C)C(=O)c3cccnc3)s2)cc1	77	10%	4%	34*
COc1ccc(/C=N/NC(=O)c2ccc3c(c2)OCO3)c(C(=O)O)c1OC	25	2%	-3%	11*
O=C(C1=C[C@@H]2[C@H]3C(=O)N(c4cccc(Cl)c4)C(=O)[C@H]3[C@@H](C(=O)c3ccc(Cl)cc3)N2C=C1)c1ccccc1	16	22µM*	-1%	1
N#C[C@H]1[C@H](c2ccccc2)[C@](C#N)(C(=O)c2ccccc2)[C@@H]2C=Cc3ccccc3N21	55	u	x	42*
COc1cccc(C(C[N+](=O)[O-])c2c(C)[nH]n(-c3ccccc3)c2=O)c1 (centres undefined)	20	35µM*	-9%	-2
Cc1ccc2c(cnn2C(=O)CCCC(=O)NCc2ccc(F)cc2)c1	26*	0%	-2%	11*
O=C(COC(=O)C1CC(=O)N(Cc2ccccc2)C1)c1ccc(Br)cc1 (centres undefined)	-7	-3%	-22%	-1
S=c1[nH]c2cc3ccccc3cc2[nH]1	98*!	8.9µM*!	6%	43*!
COc1ccc(CC(=O)O/N=C(\N)c2ccccn2)cc1	75*	-1%	22%	64*
COc1ccc(-c2cc(C(=O)Nc3c(C)nn(Cc4ccc(F)cc4)c3C)no2)cc1OC	x	2%	-28%	x
COc1ccc(N2CCN(S(=O)(=O)c3ccc4c(c3)CCCN4C(C)=O)CC2)cc1	x	5%	0%	x
COc1ccc(C(=O)Nc2cc3c(cc2Cl)OCCCO3)cc1	94*	-5%	26%	45*
COc1ccc(CNC(=S)N/N=C(\C)c2ccc(OC)cc2)cc1	64*	11%	6%	15
Cc1cccc(-c2nnc(SCC(=O)NC3CCCC3)o2)c1	26	-5%	-4%	-3
COc1ccc(-n2nc(C(=O)N3CCN(c4cccc(C)c4C)CC3)c3c4ccccc4n(C)c3c2=O)cc1	x	2%	-17%	x
O=C1C2C3CCC(C3)C2C(=O)N1c1ccc(OS(=O)(=O)c2ccccc2)cc1 (centres undefined)	78*	22%	9%	33*
COc1ccc(-c2cc(=NC(CC(C)C)C(=O)O)c3cc(C)ccc3o2)cc1 (centres undefined)	100*	-1%	102%	30*
Cc1cc(OC(C)C(=O)N(Cc2ccc(N(C)C)cc2)Cc2ccco2)ccc1Cl (centres undefined)	x	2%	-9%	x
SMILES	Shiga toxin inh	Sm TGR block	FMDV antiviral	CHX counter
O=C(NC1CCCCCC1)c1cc2c(Cl)nc3ccccc3c2s1	x	-8%	-2%	x
COCC(=O)N1c2nc(C(C)C)nn2C2(CCCCC2)[C@@H]2CCCC[C@@H]21	x	0%	-12%	x
COc1cc(OC)cc(C(=O)NC(=S)NCCc2ccccc2)c1	47	10µM*	0%	14*
CCCCNC(=O)c1cc(-c2ccc(OC)c(OC)c2)on1	31	1%	24%	14*
O=C(Cn1ncc(Cl)c(Cl)c1=O)c1ccc(Cl)cc1	32*	u	35µM*	21*
CCN(CC)c1ccc(/C=C(\C#N)c2ccccn2)cc1	26	-7%	-44%	35*
Cc1ccc(NC(=O)C(NC2CCCc3ccccc32)c2ccccc2)cc1Cl (centres undefined)	15	-3%	-14%	26*
Cc1cc(C)cc(N=C2NC(=O)/C(=C/c3cccs3)S2)c1	4	-1%	-12%	-1
CN=c1scc(C)n1/N=C/c1cc(Br)c(O)c(OC)c1	56*	-16%	31%	21*
CC(C)(C)NC(=S)NCc1ccco1	-33	25µM*	-11%	-5
CN(CCO)C(=O)c1cn(C2CCCN(Cc3ccc4ccccc4c3)C2)nn1 (centres undefined)	x	x	-22%	x
Cc1onc(-c2c(F)cccc2Cl)c1C(=O)Nc1nc2c(s1)CCCC2	4	-11%	u	6
Cc1c(C(=O)N2CCc3ccccc32)oc2c1C(=O)CC(C)(C)C2	69*	u	54%	32*
O=C(COC(=O)Cc1ccc(-c2ccccc2)cc1)NCc1ccc(F)cc1	11	19%	19%	15*
Cc1ccsc1/C=N/N=C/c1sccc1C	x	1%	-5%	48*
CCc1cc(C(c2ccc(OC)c(OC)c2)N2CCOCC2)c(NC(=O)c2ccccc2)s1 (centres undefined)	-19	2.5µM*	-6%	2
COC(=O)c1ccc2nc(NC(=O)CSCC(=O)OCC(=O)c3ccccc3)sc2c1	34	-27%	-13%	36*
Cc1nc(C)c(-c2ccc(SCc3ccc(Cl)cc3)nn2)s1	9	4%	-8%	2
Cc1ccc(NC2Nc3cc(C)nn3S2)c(C)c1 (centres undefined)	83*	-24%	79%	57*
CCn1cc(C(=O)NCc2ccco2)c(=O)c2cc(S(=O)(=O)N3CCCCCC3)ccc21	-5	u	-29%	-1
CCOC(=O)c1ncc2[nH]c3cccc(OC(C)C)c3c2c1C	9	x	u	11
CCC(=O)Nc1ccc(C(=O)Nc2cccnc2)cc1	37*	6%	67%	15*
O=C(O)/C=C/c1cccnc1	13	2%	-15%	-2
Nc1c2c(nc3sc4c(c13)CCCC4)CCCCCC2	15	5%	-9%	2
CCOc1ccc(CCNC(=O)c2ccc3[nH]c(C)c(C)c3c2)cc1	x	4%	-22%	x
SMILES	Shiga toxin inh	Sm TGR block	FMDV antiviral	CHX counter
CCc1ccc(C2=C(C)C(N3CCC(C(=O)NCCc4ccco4)CC3)=NS2(=O)=O)cc1	x	-13%	-1%	x
O=[N+]([O-])c1ccc(Sc2n[nH]c(-c3ccccc3)n2)nc1	44	1%	0%	41*
Cc1ccc(-c2ccc(=O)n(CC(=O)Nc3ccc(C(C)C)cc3)n2)cc1	x	-1%	-25%	x
CN(C)C(=O)Oc1ccc(-c2cn3cc(C(F)(F)F)ccc3n2)cc1	41*	-19%	12%	20
CCCOc1ccc(C(=O)CCC(=O)OCC(=O)Nc2ccc(OCC)cc2)cc1	21	4%	x	7
O=C(NCC1CCCO1)c1cc2c(s1)CCC2 (centres undefined)	89*	2%	47%	52*
N/C(=N\OC(=O)COc1ccccc1Cl)c1ccccn1	65*	-7%	-10%	45*
C=CCn1cccc(C(=O)Nc2ccc(C)c(Cl)c2)c1=O	23	1%	36%	13
Cc1ccccc1[C@@]1(C)ON(c2ccccc2C(F)(F)F)C1=O	x	1%	u	x
C/C(=N\Nc1ccc(C(=O)O)cc1)c1ccc(-n2ccnc2)cc1	88*	u	5%	74*
COc1cc(OC)c(OC)cc1CN1CCc2nc(N3CCN(c4ncccn4)CC3)ncc2C1	x	22µM*	u	x
COc1ccc2sc(-c3ccccc3OC)c(C#CCCO)c2c1	x	u	-12%	x
CC1(C)CC(=O)c2cnc(N3CCN(c4ccccc4)CC3)nc2C1	19	6%	u	-2
